Experimental data taken from PubChem BioAssay (NCI).
This is part of a sample that, as a whole, favours compounds with a hit. Of some 79,000 tested, about 15% had one in any assay. Active and inactive are the calls of the source. No stated cut-off is given here; in the data, active means growth inhibition above about 70%; inactive means the rest.

What was measured:
[1] = NCI Yeast Anticancer Drug Screen. Data for the wt1 strain (AID 149);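 further: 0% = growth of vehicle-treated wt1 cultures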; details: S. cerevisiae wt1 strain (SPY 50644) growth inhibition, stronger effect = higher value
How it was run: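 Yeast wt1 strain exposed to compounds; growth inhibition measured relative to vehicle-treated controls.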

[2] = NCI Yeast Anticancer Drug Screen. Data for the rad50EPP+ strain (AID 151);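 further: 0% = growth of vehicle-treated control cultures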; details: S. cerevisiae rad50 mutant strain, stronger effect = higher value
How it was run: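 Vehicle-normalised growth inhibition; rad50EPP+ yeast strain, altered in DNA damage repair, compound-treated.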

[3] = NCI Yeast Anticancer Drug Screen. Data for the mgt1 strain (AID 153); details: S. cerevisiae mgt1 mutant growth inhibition, stronger effect = higher value
How it was run: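 Vehicle-normalized growth inhibition is determined in mgt1 yeast, a strain selected for a defined alteration in DNA repair or cell cycle control.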

[4] = NCI Yeast Anticancer Drug Screen. Data for the rad50 strain (AID 155);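 further: 0% = growth of vehicle-only cultures of the same strain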; details: S. cerevisiae rad50 strain growth inhibition, stronger effect = higher value
How it was run: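 Yeast carrying a defined DNA repair defect were exposed to test compounds, and growth was compared with vehicle-treated controls to give percent inhibition.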

[5] = NCI Yeast Anticancer Drug Screen. Data for the mec2-1 strain (AID 157); details: S. cerevisiae mec2-1 strain, stronger effect = higher value
How it was run: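 Mutant yeast (mec2-1) grown with compound; growth inhibition relative to vehicle control reported.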

[6] = NCI Yeast Anticancer Drug Screen. Data for the rad14 strain (AID 159);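 further: 0% = growth of vehicle-treated control cultures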; details: S. cerevisiae rad14 strain growth inhibition, stronger effect = higher value
How it was run: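 Yeast cells carrying a defined DNA-repair defect were exposed to compounds, and growth inhibition was calculated relative to vehicle-treated control cultures.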

[7] = NCI Yeast Anticancer Drug Screen. Data for the sgs1 mgt1 strain (AID 161);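 further: 0% = growth of cultures given vehicle only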; details: S. cerevisiae sgs1 mgt1 strain, stronger effect = higher value
How it was run: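 Percent growth inhibition was derived by comparing compound-exposed mutant yeast with vehicle-exposed cultures. The strain carries alterations in DNA damage repair.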

[8] = NCI Yeast Anticancer Drug Screen. Data for the CLN2oe strain (AID 163);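 further: 0% = growth of vehicle-only control cultures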; details: S. cerevisiae CLN2oe strain, stronger effect = higher value
How it was run: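 Compounds are applied to yeast harbouring a defined cell-cycle control change; reduced growth compared with vehicle-treated controls gives the value.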

[9] = NCI Yeast Anticancer Drug Screen. Data for the cln2 rad14 strain (AID 165);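 further: 0% = growth equal to vehicle treated cultures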; details: S. cerevisiae cln2 rad14 strain, stronger effect = higher value
How it was run: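 Readout is yeast growth inhibition versus vehicle-treated controls, using a strain with cln2 and rad14 alterations exposed to compound.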

[10] = NCI Yeast Anticancer Drug Screen. Data for the bub3 strain (AID 167); details: S. cerevisiae bub3 mutant strain, stronger effect = higher value
How it was run: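 Compounds were applied to a genetically altered yeast strain carrying a cell-cycle control defect. Growth inhibition was scored against vehicle-treated controls.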

[11] = NCI Yeast Anticancer Drug Screen. Data for the wt2 strain (AID 169);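 further: 0% = growth of vehicle-treated yeast cultures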; details: S. cerevisiae wt2 strain growth inhibition, stronger effect = higher value
How it was run: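 Against vehicle-treated controls, the growth of yeast exposed to each compound was compared, and the inhibition was recorded.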

[12] = NCI Yeast Anticancer Drug Screen. Data for the mlh1 strain (AID 171);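 further: 0% = growth of vehicle-treated control cultures of the same strain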; details: S. cerevisiae mlh1 strain growth inhibition, stronger effect = higher value
How it was run: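 Measured: yeast growth. Reference: vehicle-treated controls. Organism: strain with a defined alteration affecting DNA damage repair or cell cycle control, treated with compound.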

[13] = NCI Yeast Anticancer Drug Screen. Data for the sgs1 strain (AID 173);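 further: 0% = growth of vehicle-only control cultures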; details: S. cerevisiae sgs1 mutant, stronger effect = higher value
How it was run: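 Each compound was added to cultures of the altered yeast strain. Growth was recorded, and inhibition was derived by comparison with vehicle controls.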

[14] = NCI Yeast Anticancer Drug Screen. Data for the mlh1 rad18 strain (AID 175); details: S. cerevisiae mlh1 rad18 strain growth inhibition, stronger effect = higher value
How it was run: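 Genetically defined yeast (DNA repair-deficient) exposed to compounds; growth inhibition determined relative to vehicle.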

[15] = NCI Yeast Anticancer Drug Screen. Data for the rad18 strain (AID 177); details: S. cerevisiae rad18 mutant growth inhibition, stronger effect = higher value
How it was run: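 Vehicle-treated cultures served as the baseline for scoring compound-induced growth inhibition in DNA-repair-mutant yeast.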

[16] = NCI Yeast Anticancer Drug Screen. Data for the rad52 strain (AID 147);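 further: 0% = growth of vehicle-treated control cultures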; details: S. cerevisiae rad52 mutant growth inhibition, stronger effect = higher value
How it was run: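 The repair-mutant yeast strain was incubated with compounds, then growth was read and inhibition derived relative to vehicle.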

[17] = at 5.0 µM (retest, dose inferred, filed as 0.5)
[18] = at 50.0 µM (retest, dose inferred, filed as 5.0)

Measured: growth inhibition

Cc1nc2ccc(NCCN(C)C)c3c(=O)c4ccccc4n1c23
active: [4]; at 11.0 µM 75% | [4]; at 33.0 µM 89% | [4]; [18] 79% | [4]; at 100.0 µM 92% | [14]; at 50.0 µM 78.9%
inactive: [1]; at 1.2 µM 26% | [1]; at 3.7 µM 25% | [1]; at 11.0 µM 37% | [1]; at 33.0 µM 31% | [1]; at 100.0 µM 26% | [2]; at 1.2 µM 26% | [2]; at 3.7 µM 11% | [2]; at 11.0 µM 40% | [2]; at 33.0 µM 55% | [2]; at 100.0 µM 65% | [3]; at 1.2 µM 27% | [3]; at 3.7 µM 31% | [3]; at 11.0 µM 33% | [3]; at 33.0 µM 27% | [3]; at 100.0 µM 38% | [4]; at 1.2 µM 43% | [4]; at 3.7 µM 50% | [4]; [17] 28% | [4]; at 50.0 µM -1.8% | [5]; at 1.2 µM 25% | [5]; at 3.7 µM 30% | [5]; [17] 16% | [5]; at 11.0 µM 41% | [5]; at 33.0 µM 42% | [5]; [18] 25% | [5]; at 50.0 µM 6.95% | [5]; at 100.0 µM 37% | [6]; at 1.2 µM 6% | [6]; at 3.7 µM 11% | [6]; at 11.0 µM 6% | [6]; at 33.0 µM 12% | [6]; at 100.0 µM 20% | [7]; [17] 1% | [7]; [18] 15% | [7]; at 50.0 µM -6.05% | [8]; at 1.2 µM 5% | [8]; at 3.7 µM 22% | [8]; at 11.0 µM 20% | [8]; at 33.0 µM -2% | [8]; at 100.0 µM 19% | [9]; [17] 10% | [9]; [18] 25% | [9]; at 50.0 µM 10.2% | [10]; at 1.2 µM 5% | [10]; at 3.7 µM 4% | [10]; [17] -10% | [10]; at 11.0 µM 9% | [10]; at 33.0 µM 11% | [10]; [18] 21% | [10]; at 50.0 µM -2.7% | [10]; at 100.0 µM 9% | [11]; at 1.2 µM -32% | [11]; at 3.7 µM -38% | [11]; at 11.0 µM -43% | [11]; at 33.0 µM -39% | [11]; at 100.0 µM -19% | [12]; at 1.2 µM 27% | [12]; at 3.7 µM 31% | [12]; at 11.0 µM 33% | [12]; at 33.0 µM 27% | [12]; at 100.0 µM 38% | [13]; at 1.2 µM 23% | [13]; at 3.7 µM 33% | [13]; at 11.0 µM 24% | [13]; at 33.0 µM 24% | [13]; at 100.0 µM 35% | [14]; [17] 11% | [14]; [18] 43% | [15]; at 1.2 µM 8% | [15]; at 3.7 µM 23% | [15]; at 11.0 µM 29% | [15]; at 33.0 µM 39% | [15]; at 100.0 µM 51%

COc1ccc(CCN2C(=O)C=CC2=O)cc1OC
active: [16]; at 11.0 µM 79% | [16]; at 33.0 µM 99% | [16]; at 100.0 µM 99% | [1]; at 33.0 µM 99% | [1]; at 100.0 µM 99% | [2]; at 11.0 µM 82% | [2]; at 33.0 µM 96% | [2]; at 100.0 µM 98% | [4]; at 33.0 µM 98% | [4]; at 50.0 µM 83.2% | [4]; at 100.0 µM 98% | [5]; at 11.0 µM 79% | [5]; at 33.0 µM 100% | [5]; at 50.0 µM 92.3% | [5]; at 100.0 µM 100% | [6]; at 33.0 µM 99% | [6]; at 100.0 µM 99% | [7]; [17] 74% | [7]; [18] 98% | [8]; at 11.0 µM 81% | [8]; at 33.0 µM 99% | [8]; at 100.0 µM 99% | [9]; [17] 78% | [9]; [18] 99% | [10]; [17] 97% | [10]; at 11.0 µM 88% | [10]; at 33.0 µM 99% | [10]; [18] 97% | [10]; at 100.0 µM 99% | [11]; at 33.0 µM 99% | [11]; at 100.0 µM 99% | [12]; at 33.0 µM 99% | [12]; at 100.0 µM 98% | [13]; at 33.0 µM 98% | [13]; at 100.0 µM 98% | [14]; at 50.0 µM 84.4% | [15]; at 33.0 µM 98% | [15]; at 100.0 µM 98%
inactive: [16]; at 1.2 µM 13% | [16]; at 3.7 µM 37% | [1]; at 1.2 µM -1% | [1]; at 3.7 µM 7% | [1]; at 11.0 µM 62% | [2]; at 1.2 µM 7% | [2]; at 3.7 µM 50% | [4]; at 1.2 µM 4% | [4]; at 3.7 µM 18% | [4]; [17] 27% | [4]; at 11.0 µM 67% | [4]; [18] 51% | [5]; at 1.2 µM 5% | [5]; at 3.7 µM 38% | [5]; [17] 43% | [5]; [18] 42% | [6]; at 1.2 µM -10% | [6]; at 3.7 µM 3% | [6]; at 11.0 µM 63% | [8]; at 1.2 µM 17% | [8]; at 3.7 µM 33% | [10]; at 1.2 µM 15% | [10]; at 3.7 µM 43% | [11]; at 1.2 µM -21% | [11]; at 3.7 µM 5% | [11]; at 11.0 µM 48% | [12]; at 1.2 µM -19% | [12]; at 3.7 µM 4% | [12]; at 11.0 µM 53% | [13]; at 1.2 µM 1% | [13]; at 3.7 µM 5% | [13]; at 11.0 µM 38% | [14]; [17] 23% | [14]; [18] 44% | [15]; at 1.2 µM -2% | [15]; at 3.7 µM 15% | [15]; at 11.0 µM 64%
